From PubChem BioAssay (NCI) come the findings set out here.

Structures are written as SMILES. This is part of a sample that, as a whole, favours compounds with a hit. Of some 83,000 tested, about 20% had one in any assay.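 Growth was measured after 48 h exposure to one concentration of compound in 96-well plates. Values under 10 count as active.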 Calls of active or inactive are those of the source.

This test deals with OVCAR-8 ovarian. As to the kind of experiment: NCI-60 one-dose screen, 48 h (100 = growth as untreated, 0 = no growth, -100 = all killed). The conditions noted are these: 10 µM unless noted. How it is done:
Growth inhibition of the OVCAR-8 human tumor cell line is measured as a screen for anti-cancer activity. Cells are grown in 96 well plates and exposed to the test compound for 48 hours. Compounds are tested at a single concentration, which is 10^-5 M for most compounds. The reported endpoint is percent growth (GI% or GIPRCNT), where numbers from 0 - 100% represent growth inhibition, and numbers from -100% - 0 represent cell death. For example, a value of 40 represents 60% growth inhibition. A value of 0 means no net growth occurred over the course of the experiment. A value of -40 indicates 40% of cells at the beginning of the experiment died by the end of the experiment. A value of -100 means all cells are dead at the end of the experiment.
NCI-60 Human Tumor Cell Lines Screen was performed using the standard one-dose NCI protocol, which is described in more detail at https://dtp.cancer.gov/discovery_development/nci-60/default.htm.
Compounds with GIPRCNT values below 10 were considered active. Activity score was based on GIPRCNT using the following formula: […]
Score is 0 for GIPRCNT values of 100 or above, 50 for GIPRCNT values of 0, and 100 for GIPRCNT values of -100.
Turning to `COc1ccc(C(=O)/C=C/c2cn(Cc3ccc(Cl)cc3)c3ccccc23)cc1`, the growth is 71% (inactive).

On to `COc1ccc2c(Nc3ccc(NS(C)(=O)=O)cc3)c3ccccc3nc2c1`, for which the growth is 8% (active). For `COc1ccc(-c2nc(N/N=C/c3cccc(Br)c3)nc(N3CCOCC3)c2C#N)cc1` the value was 69.9% (inactive).

For the compound `O=C(N=Nc1c(O)[nH]c2ccc(F)cc12)c1cc2ccccc2[nH]1`, the growth was 97.2% (inactive).

Turning to `COc1cc(-c2cc(=O)oc3cc(O)ccc23)cc(OC)c1OC`, the growth is 84.9% (inactive). Consider `CN1C2CCC1CN(c1cnc(C(=O)Nc3cc(F)cc4cccnc34)cn1)C2`, for which the growth was 54.4% (inactive). For `CCCCCCCCCCCCCCCC(=O)OC[C@@]1(O)C[C@@]23CC[C@@H]4C(C)(C)CCC[C@@]4(C)[C@@H]2CC[C@H]1C3` the value was 92.3% (inactive).

For the compound `N#Cc1c(Nc2ccccc2)nn2cc(-c3nc4ccccc4s3)c(N)nc12`, the growth was 70.7% (inactive). For `COc1cc(C2CC(c3cccc(Nc4ccncc4)c3)=NN2c2ccc(Cl)cc2)cc(OC)c1OC` (stereo not given) the value was -26.5% (active); for `COc1ccc(/C=C2\COc3ccc(-c4ccccc4)cc3C2=O)cc1O`, 13.1% (inactive); for `C[C@]12CCc3nc(Nc4cccc(O)c4)sc3C1=CC[C@@H]1[C@@H]2CC[C@]2(C)/C(=N\NC(N)=S)CC[C@@H]12`, 30.5% (inactive).

In the case of `O=C(N/N=C/c1ccc(F)cc1)c1ccccc1Nc1cccc(C(F)(F)F)c1`, the growth is 89.5% (inactive). With `O=C(NCCc1ccccn1)OCc1nc2nc(Cl)nc(N3CCOCC3)c2[nH]1`, the growth is -0.399% (active). For `COc1cccc2c1C(=O)c1c(O)c3c(c(O)c1C2=O)C[C@@](O)(C(=O)CO)C[C@@H]3O[C@H]1C[C@H](N)[C@@H](O)[C@H](C)O1` the value was 7.14% (active). For `O=C(Nc1nc2ccc(S(=O)(=O)Nc3ccc(C4(C(F)(F)F)CC4)cc3)cc2[nH]1)c1cnccn1` the value was 55.4% (inactive); for `Cc1ccc(C2C3CC4CCCCC4N3[C@@]3(C(=O)Nc4cc(Cl)ccc43)C2C(=O)c2nc3ccccc3[nH]2)cc1` (stereo not given in full), 56.7% (inactive); for `CCN(CC)CCCC(C)Nc1c2c(nc3ccc(OC)cc13)CCCC2` (stereo not given), 105% (inactive). For `CCCCCCOc1ccc(C(=N)N(CCCC)CCCC)c2ccccc12` the value was -74.6% (active).

As to `COc1cc2c(cc1[N+](=O)[O-])-c1ccc([N+](=O)[O-])cc1/C2=N\O`, the growth is 80.1% (inactive). In the case of `COc1ccc(C2CC(n3nnnc3-c3ccccc3)=NN2)cc1` (stereo not given) it was 61.6% (inactive); in that of `CC(Oc1ccc(C(=O)NS(=O)(=O)C(C)(C)C)cc1C(F)(F)F)c1ccc(Oc2ccccc2)cn1` (stereo not given), 75.2% (inactive). As to `COc1ccc(/C(=C\c2ccccc2)C(=O)O)cc1OC`, the growth is 105% (inactive). For `C/C(=C(/c1ccccc1)c1ccc(OCC(O)CNCCN2CCOCC2)cc1)c1ccccc1` (stereo not given) the value was 78.2% (inactive); for `CS(=O)(=O)c1ccc(-c2cc3c(oc2=O)-c2ccccc2OC3O)cc1` (stereo not given), 95.9% (inactive).

On to `Clc1cc(Cl)cc(N2N=C(c3cccc(Nc4ccncc4)c3)CC2c2ccc3c(c2)OCO3)c1` (stereo not given), for which the growth is -21% (active).

`O=C(CSc1nc2sc3c(c2c(=O)n1Cc1ccccc1)CCCC3)N1CCN(c2ccccc2)CC1`: the growth was 97.9% (inactive). As to `COc1ccc(-c2nc(SC(C)C)nc(NNC(N)=O)c2C#N)cc1`, the growth was 96.9% (inactive). For `CCCCOc1ccc(/C=N/Nc2cc(C)nc3ccc(Cl)cc23)cc1` the value was -58.5% (active); for `CC(C)CN(C(=O)c1ccc(Cl)cc1)c1c(N)n(CC(C)C)c(=O)[nH]c1=O`, 93.8% (inactive); for `O=C(Nc1ccc2ncnc(Nc3ccc(Oc4cccc(F)c4)c(Cl)c3)c2c1)c1ccc(CNCCO)cc1`, 31.5% (inactive). Turning to `O=C(N/N=C/c1cccc(O)c1)c1ccccc1Nc1cccc(C(F)(F)F)c1`, the growth was 75% (inactive). For `[O-][n+]1ccccc1CCN(O)CCc1cccc[n+]1[O-]` the value was 101% (inactive); for `COc1ccc(/C=C\c2nc3ccccc3s2)cc1OP(=O)(O)O`, 40.2% (inactive). `O=S(=O)(NCCCNc1nccc(-c2c(-c3cccc(O)c3)nc3occn23)n1)c1ccc(Br)cc1`: the growth is 86% (inactive). In the case of `CC1=NNC(=O)C1CCC(=O)N/N=C(\C)c1ccc2ccccc2c1` (stereo not given) it was 102% (inactive); in that of `BrC(Br)(Br)c1cnc2ccccc2n1`, 45.4% (inactive); in that of `Cc1cc(NC(=O)c2cnc(N3CCN(CCOCCOCCOCCOCCC(=O)N[C@H](C(=O)N4C[C@H](O)C[C@H]4C(=O)N[C@@H](C)c4ccc(-c5scnc5C)cc4)C(C)(C)C)CC3)cn2)c2ncccc2c1`, 20.7% (inactive). Take `NC(=O)C1(N2CCCCC2)CCN(CCCC(=O)c2ccc(F)cc2)CC1`: the growth is 51.1% (inactive).

For the compound `CN1CCN(c2ccc3nc(-c4cc(C(C)(C)C)c(O)c(C(C)(C)C)c4)[nH]c3c2)CC1`, the growth was 94.1% (inactive). In the case of `CCc1c(Nc2ccc(C)cc2)[nH]c(N)nc1=S` it was 101% (inactive).
